Results filed as inconclusive are left out. Active and inactive are the calls of the source. Calls come from the whole dose curve; as a rule, active = well fitted inhibition curve with a large enough effect; inconclusive = small, poorly fitted or top-dose-only effect, or another doubt; inactive = no such curve, though single readings can be large or run the other way.
molecular target: D(2) dopamine receptor (Homo sapiens) (UniProt P14416); assay: HTS Assay for Allosteric Antagonists of the Human D2 Dopamine Receptor: SAR in Primary Assay.; conditions: HEK293 T-REx D2 cells, calcium flux, dopamine EC80 antagonism; activity, negative = inhibition: at 41.8 µM (top of the series) unless noted
Excerpt: Dopamine receptors (DARs) are involved in the etiology and/or therapy of a number of neuropsychiatric and endocrine disorders. For instance, all receptor-based antiparkinsonian drugs work via stimulating the D2 DAR subtype whereas all FDA-approved antipsychotic agents are antagonists of this receptor. […] There are three different types of allosteric modulators that we are seeking, two of which will stimulate or augment receptor signaling, allosteric agonists and potentiators, while the third, allosteric antagonists, will attenuate receptor signaling. The present project is looking for compound antagonism after an EC80 addition of dopamine by tracking calcium flux in a […], inducible Hek293 Trex D2 cell line, which act through an allosteric site. NIH Chemical Genomics Center [NCGC] NIH Molecular Libraries Probe Centers Network [MLPCN] MLPCN Grant: NS064831 Assay Submitter (PI): David Sibley
Freshly passaged cells are plated in 1536 well black, clear bottom plates at a density of 4000 cells/well in 3 ul of complete media containing 1x tetracycline inducer. After an overnight incubation at 30 deg C in 5% CO2, cells are loaded with 2 ul of the no wash Calcium Assay Kit (ABD Bioquest) and incubated at room temperature for 30 to 90 minutes. Agonist read: A 10 cycle (1 second/cycle) baseline measurement is taken and then the FDSS online 1536 pintool delivers 23 nl of compound library (as well as dopamine controls) to the plate. The plate is measured for kinetically at 1 cycle/sec for 180 seconds. Following the 180 second read, 1 ul of an EC80 (negative modulation assay) is delivered by an onboard pipette head. Measurements are taken kinetically for an additional 180 seconds.

D(2) dopamine receptor (Homo sapiens), sequence (P14416 whole entry, looked up): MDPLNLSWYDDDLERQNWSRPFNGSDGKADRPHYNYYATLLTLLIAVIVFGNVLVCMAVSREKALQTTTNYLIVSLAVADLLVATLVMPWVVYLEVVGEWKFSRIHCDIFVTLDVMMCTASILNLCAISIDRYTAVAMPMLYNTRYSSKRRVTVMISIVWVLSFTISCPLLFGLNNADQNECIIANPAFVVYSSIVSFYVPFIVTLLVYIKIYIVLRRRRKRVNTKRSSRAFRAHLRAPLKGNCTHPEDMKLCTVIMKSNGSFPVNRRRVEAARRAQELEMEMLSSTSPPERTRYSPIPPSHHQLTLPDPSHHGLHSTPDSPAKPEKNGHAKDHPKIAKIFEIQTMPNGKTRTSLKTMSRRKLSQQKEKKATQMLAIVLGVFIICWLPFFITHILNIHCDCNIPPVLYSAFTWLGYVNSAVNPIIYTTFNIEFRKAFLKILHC

SMILES	Potency	activity, negative = inhibition
CN1C(=O)c2ccccc2[S@](=O)c2ccc(C(=O)NCc3cccnc3)cc21	177 nM (active)	–
CN1C(=O)c2ccccc2S(=O)c2ccc(C(=O)NCc3ccc(Cl)cc3)cc21 (stereo unspecified)	353 nM (active)	–
COc1ccc(CNC(=O)c2ccc3c(c2)N(C)C(=O)c2ccccc2S3=O)cc1 (stereo unspecified)	112 nM (active)	–
CCN1C(=O)c2ccccc2S(=O)c2ccc(NC(=O)Cc3ccc(OC)cc3)cc21 (stereo unspecified)	705 nM (active)	–
CN(C)CCCNC(=O)c1ccc2c(c1)N(C)C(=O)c1ccccc1S2=O (stereo unspecified)	–	-85.7% [at 4.65 µM] (active)
CN1C(=O)c2ccccc2S(=O)c2ccc(C(=O)NCc3ccc(Br)cc3)cc21 (stereo unspecified)	70.5 nM (active)	–
CCN1C(=O)c2ccccc2S(=O)c2ccc(C(=O)NCc3ccccc3)cc21 (stereo unspecified)	705 nM (active)	–
CCCN1C(=O)c2ccccc2S(=O)c2ccc(C(=O)NCc3ccc(OC)cc3)cc21 (stereo unspecified)	1770 nM (active)	–
CCN1C(=O)c2ccccc2S(=O)c2ccc(C(=O)NCc3ccccc3OC)cc21 (stereo unspecified)	–	-21.4% (active)
CCN1C(=O)c2ccccc2[S@@](=O)c2ccc(C(=O)NCc3ccc(OC)cc3)cc21	–	-112%
CN1C(=O)c2ccccc2S(=O)c2ccc(C(=O)NCc3cccc(Cl)c3)cc21 (stereo unspecified)	280 nM (active)	–
